The source of these data is PubChem BioAssay (EPA / NIEHS).

“And” between values parts separate entries of the source, which are not always exact repeats. Equal entries are not always repeated. Inconclusive results are not listed. Some structures have more than one record in an assay (separate samples or runs), and their calls can disagree. The source made the active and inactive calls. The calls were made as follows, unless noted: active = hit-call score of the fitted dose curve at least 0.9, where 1 is the maximum; inactive = score below 0.9.

For orientation: AC50 means the concentration giving half of the maximal activity seen.

Chain of Retinoic acid receptor alpha (Homo sapiens) (P10276 whole entry, looked up): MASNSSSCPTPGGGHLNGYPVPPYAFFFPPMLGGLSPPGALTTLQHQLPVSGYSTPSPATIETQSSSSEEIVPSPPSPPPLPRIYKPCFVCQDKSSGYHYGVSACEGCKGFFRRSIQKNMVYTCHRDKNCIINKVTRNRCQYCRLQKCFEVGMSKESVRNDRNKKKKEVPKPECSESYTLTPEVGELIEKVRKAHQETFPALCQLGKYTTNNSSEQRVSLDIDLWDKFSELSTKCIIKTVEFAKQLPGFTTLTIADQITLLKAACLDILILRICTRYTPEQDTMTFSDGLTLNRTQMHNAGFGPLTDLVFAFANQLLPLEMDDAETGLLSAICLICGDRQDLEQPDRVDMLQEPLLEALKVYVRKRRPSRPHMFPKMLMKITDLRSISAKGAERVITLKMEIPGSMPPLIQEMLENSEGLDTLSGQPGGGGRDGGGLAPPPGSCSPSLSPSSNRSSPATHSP

One assay concerns the target Retinoic acid receptor alpha (Homo sapiens) (UniProt P10276). The assay is described as follows: ATG_RARa_TRANS: Attagene TRANS-FACTORIAL HepG2 Assay for human Retinoic Acid Receptor alpha (RARa) (AID 2283005; active = hit-call score of the fitted dose curve at least 0.9, where 1 is the maximum).
Conditions: not given
In outline: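 HepG2 cells transiently transfected with multiple reporter units expressing chimeric RARα-GAL4 fusion, with GAL4-UAS-driven reporters. After 24 h compound exposure, reporter mRNA induction quantified by RT-PCR and capillary electrophoresis with fluorescent labeling; gain-of-signal fitted relative to DMSO control.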
On to `c1ccc(Nc2ccccc2)cc1`, for which the call was inactive.
Same read-out and setting: to `CCOC(=O)NCCOc1ccc(Oc2ccccc2)cc1` belongs “inactive”; to `CC(C)(c1ccc(O)cc1)c1ccc(O)cc1`, “inactive”.
The same measure, in the same setting: to `O=C(Nc1ccc([N+](=O)[O-])cc1Cl)c1cc(Cl)ccc1O` belongs “inactive”; to `COC(=O)c1cccc(C)c1S(=O)(=O)NC(=O)Nc1nc(OCC(F)(F)F)nc(N(C)C)n1`, “inactive”; to `CCCCOC(=O)[C@@H](C)Oc1ccc(Oc2ccc(C(F)(F)F)cn2)cc1`, “inactive”.
Same read-out and setting: to `CC(C)(C)[C@@H](O)[C@@H](Cc1ccc(Cl)cc1)n1cncn1` belongs “inactive”; to `c1ccc2[nH]c(-c3cscn3)nc2c1`, “inactive”.
`CCN(Cc1c(F)cccc1Cl)c1c([N+](=O)[O-])cc(C(F)(F)F)cc1[N+](=O)[O-]`: the compound was classed as inactive.
Same read-out and setting: next, `CC(C)CCCCCCc1ccc(O)cc1`: “inactive”; `CCNc1nc(N)nc(Cl)n1`: “inactive”; `CCCN(CCC)c1c([N+](=O)[O-])cc(C(F)(F)F)c(N)c1[N+](=O)[O-]`: “inactive”.
On the same count and under the same terms, next, `CCCOC(=O)c1ccc(C(=O)OCCC)nc1`: “inactive”.

Read-out in a further assay: not listed separately
Briefly: BSK_3C_Proliferation: Cell Proliferation Assessment in the BioMAP Diversity Plus: 3C Assay (AID 2283006).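 As to AC50: potency may reflect either rise or fall in cell number versus DMSO.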 To be noted: primary human endothelial cells (HUVEC). In outline: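 Proliferation of human vascular endothelial primary cells after 48 h dosing, quantified as SRB-stained protein at 560 nm relative to DMSO.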
In the case of `CCCCC(CC)CN1C(=O)C2C3C=CC(C3)C2C1=O` (centres undefined), the AC50 is 31.2 µM (active).
On the same count and under the same terms, next, `O=C(O)C1(C(=O)Nc2ccc(Cl)cc2Cl)CC1`: 32 µM (active).
In the case of `COC(=O)c1ccccc1C(=O)O`, the outcome was inactive.
For `c1ccc(Nc2ccccc2)cc1`, the result was inactive.
For `CCOC(=O)NCCOc1ccc(Oc2ccccc2)cc1`, the half-maximal activity concentration (AC50) was 20 µM (active).
Take `CC(C)(c1ccc(O)cc1)c1ccc(O)cc1`: the half-maximal activity concentration (AC50) is 27.4 µM (active) and the result was inactive.
Turning to `O=C(Nc1ccc([N+](=O)[O-])cc1Cl)c1cc(Cl)ccc1O`, the AC50 is 0.313 µM (active).
For the compound `COC(=O)c1cccc(C)c1S(=O)(=O)NC(=O)Nc1nc(OCC(F)(F)F)nc(N(C)C)n1`, the result was inactive.
On the same count and under the same terms, next, `CCCCOC(=O)[C@@H](C)Oc1ccc(Oc2ccc(C(F)(F)F)cn2)cc1`: “inactive”.
The same measure, in the same setting: next, `O=C(c1ccc(O)cc1O)c1ccc(O)cc1O`: “inactive”; `CC(C)(C)[C@@H](O)[C@@H](Cc1ccc(Cl)cc1)n1cncn1`: “inactive”; `c1ccc2[nH]c(-c3cscn3)nc2c1`: “inactive”.
On the same count and under the same terms, next, `CCOC(=O)C(C)Oc1ccc(Oc2nc3ccc(Cl)cc3o2)cc1` (centres undefined): “inactive”; `CCC(C)OC(=O)N1CCCCC1CCO` (centres undefined): “inactive”.
As for `N#CSCSc1nc2ccccc2s1`, the AC50 was 824 nM (active) and 2.52 µM (active).
Still for that read-out and setting: to `CCN(Cc1c(F)cccc1Cl)c1c([N+](=O)[O-])cc(C(F)(F)F)cc1[N+](=O)[O-]` belongs 12.9 µM (active).
The same measure, in the same setting: next, `CC(C)CCCCCCc1ccc(O)cc1`: 4.54 µM (active).
Consider `CCNc1nc(N)nc(Cl)n1`, for which the outcome was inactive.
Still for that read-out and setting: to `COC(=O)c1c(Cl)nn(C)c1S(=O)(=O)NC(=O)Nc1nc(OC)cc(OC)n1` belongs “inactive”.
`C[C@]12C[C@H](O)[C@H]3[C@@H](CCC4=CC(=O)CC[C@@]43C)[C@@H]1CC[C@@H]2C(=O)CO`: the AC50 was 29 µM (active).
On the same count and under the same terms, to `C#C[C@]1(O)CC[C@H]2[C@@H]3CCC4=CC(=O)CC[C@@H]4[C@H]3CC[C@@]21CC` belongs 16 µM (active).
The same measure, in the same setting: next, `CCCN(CCC)c1c([N+](=O)[O-])cc(C(F)(F)F)c(N)c1[N+](=O)[O-]`: 13.2 µM (active).
`COC(=O)c1ccc(CNS(C)(=O)=O)cc1S(=O)(=O)NC(=O)Nc1nc(OC)cc(OC)n1`: the outcome was inactive.
As to `CCSC(=O)N(CC(C)C)CC(C)C`, the outcome was inactive.
Still for that read-out and setting: to `CCCOC(=O)c1ccc(C(=O)OCCC)nc1` belongs “inactive”; to `COC(=O)c1ccccc1S(=O)(=O)NC(=O)Nc1nc(OC(F)F)cc(OC(F)F)n1`, “inactive”; to `CCCCOC(=O)C(C)Oc1ccc(Oc2ccc(C(F)(F)F)cn2)cc1` (centres undefined), “inactive”.
The same measure, in the same setting: next, `COc1nc(C)nc(NC(=O)NS(=O)(=O)c2ccccc2OCCCl)n1`: “inactive”; `O=C(c1ccccc1)C1CCCCC1`: “inactive”.
On to `CC(=O)S[C@@H]1CC2=CC(=O)CC[C@]2(C)[C@H]2CC[C@@]3(C)[C@@H](CC[C@@]34CCC(=O)O4)[C@H]12`, for which the AC50 is 28 µM (active).
